{"source": "PubChem BioAssay (NCI)", "note": "About 83,000 compounds went through this panel and 20% of them were active in at least one assay; those are over-represented in the sample as a whole.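 Values shown are percent growth following 48 h exposure of cells in 96-well plates to a single concentration of compound; below 10 was considered active.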 Calls of active or inactive are those of the source.", "data": [{"test_system": "IGROV1 ovarian", "assay": "NCI-60 one-dose screen, 48 h (100 = growth as untreated, 0 = no growth, -100 = all killed)", "conditions": "10 µM unless noted", "procedure": "Growth inhibition of the IGROV1 human tumor cell line is measured as a screen for anti-cancer activity. Cells are grown in 96 well plates and exposed to the test compound for 48 hours. Compounds are tested at a single concentration, which is 10^-5 M for most compounds. The reported endpoint is percent growth (GI% or GIPRCNT), where numbers from 0 - 100% represent growth inhibition, and numbers from -100% - 0 represent cell death. For example, a value of 40 represents 60% growth inhibition. A value of 0 means no net growth occurred over the course of the experiment. A value of -40 indicates 40% of cells at the beginning of the experiment died by the end of the experiment. A value of -100 means all cells are dead at the end of the experiment.\nNCI-60 Human Tumor Cell Lines Screen was performed using the standard one-dose NCI protocol, which is described in more detail at https://dtp.cancer.gov/discovery_development/nci-60/default.htm.\nCompounds with GIPRCNT values below 10 were considered active. Activity score was based on GIPRCNT using the following formula: […]\nScore is 0 for GIPRCNT values of 100 or above, 50 for GIPRCNT values of 0, and 100 for GIPRCNT values of -100.", "values": [{"smiles": "CC1CCN(CCCCCOc2ccc3oc4ccccc4c(=O)c3c2)CC1", "growth": "68.9% (inactive)"}, {"smiles": "CC1(C)CC[C@]2(c3nnc(-c4ccncc4)o3)CC[C@]3(C)C(=CC[C@@H]4[C@@]5(C)CCC(=O)C(C)(C)[C@@H]5CC[C@]43C)[C@@H]2C1", "growth": "93.2% (inactive)"}, {"smiles": "CN1CCN(CC#CCOC(=O)CNC(=O)[C@]23CCC(C)(C)C[C@H]2C2=CC[C@@H]4[C@@]5(C)CC[C@H](O)C(C)(C)[C@@H]5CC[C@@]4(C)[C@]2(C)CC3)CC1", "growth": "90.4% (inactive)"}, {"smiles": "Cc1cccc(C)c1NCc1nnc(-c2ccc(O)cc2)o1", "growth": "99.9% (inactive)"}, {"smiles": "COc1ccc(-n2nc(C(=O)NCC(=O)O)nc2-c2ccccc2)cc1", "growth": "105% (inactive)"}, {"smiles": "CNCc1cccc2c1OCCOCCOCCN(CCN1CCOCC1)S(=O)(=O)c1ccc(cc1)-c1cnc(N)c(n1)C(=O)N2", "growth": "47.9% (inactive)"}, {"smiles": "COc1cc(C2=NN(C=O)C(c3cccc(Nc4ccnc5cc(C(F)(F)F)ccc45)c3)C2)cc(OC)c1OC", "note": "(stereo not given)", "growth": "67.3% (inactive)"}, {"smiles": "NS(=O)(=O)c1ccc(-n2ncc(NC(=O)Nc3ccc(S(=O)(=O)Nc4nccs4)cc3)c2-c2ccccc2)cc1", "growth": "105% (inactive)"}, {"smiles": "C[C@]12CC[C@@H]3c4ccc(O)cc4CC[C@H]3[C@@H]1C[C@H](O)C2", "growth": "79.2% (inactive)"}, {"smiles": "Cc1ccc(-c2nc(C#N)c(S(=O)(=O)N(C)CCO)o2)cc1", "growth": "60.5% (inactive)"}, {"smiles": "C=C(C)[C@@H]1CC[C@]2(C(=O)O)CC[C@]3(C)[C@H](CC[C@@H]4[C@@]5(C)C[C@@H](CC#Cc6ccccc6C)C(=O)C(C)(C)[C@@H]5CC[C@]43C)[C@@H]12", "growth": "62% (inactive)"}, {"smiles": "COc1ccc2nc3nc4ccc[nH]c4cc3c2c1", "growth": "69.6% (inactive)"}, {"smiles": "Cc1cc2ccccc2c[n+]1CC(=O)c1ccc(-c2ccccc2)cc1", "growth": "49.2% (inactive)"}, {"smiles": "COc1ccc(/C=C(/C(=O)N2CCN(Cc3ccccc3)CC2)c2cc(OC)c(OC)c(OC)c2)cc1O", "growth": "68.4% (inactive)"}, {"smiles": "CC(C)(C)c1nn(-c2ccccc2)c2c1COCN2Cc1ccc(Cl)cc1", "growth": "117% (inactive)"}, {"smiles": "CC(=O)c1cc2c(N)c(C(=O)Nc3ccccn3)sc2nc1C", "growth": "92.8% (inactive)"}, {"smiles": "COc1ccc(NC(=O)Nc2ccc(Nc3nc(C)cc(Nc4ccc(C)cc4)n3)cc2)cc1", "growth": "-70.5% (active)"}, {"smiles": "COc1cccc(C(=O)OCCn2nc3c4c(cccc42)C(=O)c2ccccc2-3)c1O", "growth": "44.9% (inactive)"}, {"smiles": "COc1cc2nc3c(=O)n(-c4ccc(C#N)cc4)cnn3c(=O)c2cc1OC", "growth": "103% (inactive)"}, {"smiles": "O=C(CN1N=C(c2ccc(F)cc2)CCC1=O)Nc1nc2ccccc2s1", "growth": "-49.5% (active)"}, {"smiles": "N#Cc1c(-c2ccc(F)cc2)c(C#N)c2c(C#N)c(N)nn2c1N", "growth": "80.9% (inactive)"}, {"smiles": "Cc1nccc2c3ccc(OCc4cn(-c5ccc(Cl)cc5)nn4)cc3n(CC(C)C)c12", "growth": "44.4% (inactive)"}, {"smiles": "CC1=C(CCCOC(=O)NCCCl)C2=C(C)C3(CC3)[C@@](C)(O)C(=O)C2=C1", "growth": "4.17% (active)"}, {"smiles": "COc1ccc(C2C(c3ccccc3)C(=O)N2c2cc(OC)c(OC)c(OC)c2)cc1I", "note": "(stereo not given)", "growth": "20.6% (inactive)"}, {"smiles": "COc1ccc(-c2cc(-c3nnc(SCC(=O)Nc4ccc(/C(C)=N\\O)cc4)o3)c3ccccc3n2)cc1", "growth": "112% (inactive)"}, {"smiles": "COc1ccc2oc(=O)cc(-c3c(C#N)c(N)n4nc(N)c(C#N)c4c3C#N)c2c1", "growth": "94.4% (inactive)"}, {"smiles": "C[C@H](Oc1cc(-c2cnn(C3CCNCC3)c2)cnc1N)c1c(Cl)ccc(F)c1Cl", "growth": "71.9% (inactive)"}, {"smiles": "CCSc1nc(Cl)c(C#N)c(-c2ccc(F)cc2)n1", "growth": "98.9% (inactive)"}, {"smiles": "COc1ccc2[nH]c(=O)c(/C=C/C(=O)/C=C/c3ccc(O)c(OC)c3)cc2c1", "growth": "2.67% (active)"}, {"smiles": "Cc1[nH]c(N=Nc2ccccc2)nc1N=Nc1ccccc1", "growth": "-22.8% (active)"}, {"smiles": "O=C1c2ccccc2C(=O)c2c1oc1c2c(=O)[nH]c2ccc(Cl)cc21", "growth": "-3.63% (active)"}, {"smiles": "COc1ccc2c(c1)/C(=C1\\S/C(=N/c3nnc(C)s3)NC1=O)C(=O)N2Cc1ccc(Cl)cc1", "growth": "41.9% (inactive)"}, {"smiles": "Cc1cccc(NC(=O)c2sc3nc4c(cc3c2N)CN(Cc2ccccc2)CC4)c1C", "growth": "48.5% (inactive)"}, {"smiles": "O=C(O)c1cc(N=Nc2ccc(-c3ccc(N=Nc4c(S(=O)(=O)O)cc5ccc(Nc6ccccc6)cc5c4O)cc3)cc2)ccc1O", "growth": "100% (inactive)"}, {"smiles": "C=C(C)[C@@H]1CC[C@]2(C(=O)N=C=S)CC[C@]3(C)[C@H](CC[C@@H]4[C@@]5(C)CCC(=O)C(C)(C)[C@@H]5CC[C@]43C)[C@@H]12", "growth": "66.2% (inactive)"}, {"smiles": "COc1ccc(/C=C(/C(=O)N2CCCC2)c2cc(OC)c(OC)c(OC)c2)cc1", "growth": "49.9% (inactive)"}, {"smiles": "CCCCC(=O)Nc1c(C(=O)Nc2ccccc2)sc2nc3c(cc12)C(OC(=O)CCCC)CCC3", "note": "(stereo not given)", "growth": "99.8% (inactive)"}, {"smiles": "CC[C@H](Nc1ncnc2nc[nH]c12)c1nc2cccc(CC(=O)c3ccc(C(=O)NO)cc3)c2c(=O)n1-c1ccccc1", "growth": "89.1% (inactive)"}, {"smiles": "O=CN1N=C(c2ccc3c(c2)OCO3)CC1c1cccc(Nc2ccnc3cc(C(F)(F)F)ccc23)c1", "note": "(stereo not given)", "growth": "91.8% (inactive)"}, {"smiles": "O=C1c2ccccc2C(=O)c2c1oc1c2c(=O)[nH]c2ccccc21", "growth": "55.1% (inactive)"}]}]}
